Data as given in PubChem BioAssay AID1347416 (National Center for Advancing Translational Sciences (NCATS), 2020).
Screen size: about 4,100 compounds; about 1,600 (39%) were called active. Roughly 25% stayed inconclusive and do not appear here. Calls come from the whole dose curve; as a rule, active = well fitted inhibition curve with a large enough effect; inconclusive = small, poorly fitted or top-dose-only effect; inactive = no such curve, though single readings can be large or run the other way. The list shows a part of the results.

Experiment: qHTS Validation assay for Inhibitors of Plasmodium falciparum Dd2 growth in vitro; note: nearly all actives have a fitted effect of over 70% in size
Details: P. falciparum Dd2 in RBCs, SYBR Green growth, 72 h; series mostly up to 28.7 µM; activity change, negative = inhibition: at the top concentration
Summary of the method: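 P. falciparum Dd2-infected red blood cells (2.5% hematocrit, 0.3% parasitemia) grown 72 h at 37 °C under 5% O2 with compounds in a titration, 29 uM to 0.5 nM final. Growth read as SYBR Green-1 fluorescence after ~16 h lysis; artesunate 300 nM as positive control.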
% is set by controls: 0 for no effect and ±100 for the full control effect; potency is the fitted concentration of half-maximal effect.

SMILES	activity change, negative = inhibition	Potency
COc1ccc(-c2ccc3ncc(Nc4ccnc(N5CCOCC5)c4)n3n2)cn1	–	4.85 µM (active)
COc1cc2c(cc1CNc1ncncn1)CCC2	39.6% (inactive)	–
CCC(=O)N(C1CCOCC1)C1CCN(Cc2cc(F)ccc2F)CC1	8.14% (inactive)	–
COc1cc(O)c(C(CCN2CCCC(C)C2)c2ccc(N(C)C)cc2)c(OC)c1 (centres undefined)	–	1.68 µM (active)
Oc1ccc(CNc2ccc(C(F)(F)F)cc2Cl)c2cccnc12	–	10.6 µM (active)
Cc1cc(C)c(CN2C(=O)c3ccccc3S(=O)(=O)c3ccc(C(=O)OCC4CCCO4)cc32)c(C)c1 (centres undefined)	–	6.68 µM (active)
O=C(COc1ccccc1)N[C@H]1CO[C@H]2[C@@H]1OC[C@@H]2n1nnnc1Oc1ccc2c(c1)OCO2	28.9% (inactive)	–
CCCn1cc(SCC(=O)NCc2ccco2)c2ccccc21	–	8.41 µM (active)
CCN1C(=O)C2CC3(CCN(C(=O)CCc4nc5ccccc5[nH]4)CC3)CN2C1=O (centres undefined)	13.2% (inactive)	–
Cc1ccc(C)n1-c1nnc(N2CCCC(C(=O)NCc3ccccc3)C2)s1 (centres undefined)	-8.48% (inactive)	–
Cc1ccc(CCNC(=O)C2CCN(C(=O)c3cc4c(=O)[nH]c(C)cn4n3)CC2)cc1	7.15% (inactive)	–
CC(C)c1ccc(C2c3[nH]c4ccccc4c3C[C@H]3C(=O)N(c4ccccc4C(=O)N4CCC(C(=O)O)CC4)C(=O)N23)cc1 (some centres undefined)	–	6.68 µM (active)
Cc1cn2nc(C(=O)N3CCC(C(=O)NCc4cccnc4)CC3)cc2c(=O)[nH]1	23.2% (inactive)	–
O[C@H]1[C@H](NCc2ccc(-c3ccccc3)cc2)[C@H]2CO[C@H](O2)[C@@H]1Oc1ccccc1	-7.84% [at 43.1 µM] (inactive)	–
O=C(NC1CCN(c2cnn(CC3CC3)c(=O)c2)CC1)c1ccc2c(c1)OCO2	1.48% (inactive)	–
NC(=O)CN1C(=O)CO[C@H]2CN(Cc3ccc4c(c3)OCO4)C[C@H]21	59.2% [at 43.1 µM] (inactive)	–
CN1C(=O)c2cncnc2OCC1CNC(=O)Cc1cccs1 (centres undefined)	1.04% [at 43.1 µM] (inactive)	–
Cc1ccc(C)c(-c2cc3c(=O)n(CCNC(=O)c4ccncc4)ccn3n2)c1	0.395% (inactive)	–
CCCCC(=O)NC(c1ccc(C(C)C)cc1)c1ccc2cccnc2c1O (centres undefined)	–	7.5 µM (active)
CN(c1ccccc1)c1cc(=O)c2ccnc(-c3ccccc3O)c2o1	-13.3% [at 43.1 µM] (inactive)	–
COCCN1CCNc2nc(CNCc3cnccn3)n(Cc3ccccc3)c2C1=O	0% [at 43.1 µM] (inactive)	–
CCCC(C)N1CC2(CCN(C(=O)Cn3nc(C)cc3C)CC2)OC1=O (centres undefined)	20.9% (inactive)	–
COc1ccc(NS(=O)(=O)c2cc(NC(=O)/C=C/c3cc(OC)c(OC)c(OC)c3)ccc2N2CCCCC2)cc1	–	6.68 µM (active)
COc1ccccc1CNC[C@@H]1C=C(C)[C@H](Cc2nc3c(C)cccc3[nH]2)C[C@H]1C(C)C	–	9.68 µM (active)

SMILES	activity change, negative = inhibition	Potency
Oc1cc(NCc2ccccc2)cc2cccnc12	–	2.99 µM (active)
Cc1cc(F)ccc1NC(=O)Cn1c(=O)ccc2cc(S(=O)(=O)N3CCC(C)CC3)ccc21	1.53% (inactive)	–
Cc1ccc(C)c(NC(=O)CN(C)C(=O)c2cc3ccccc3o2)c1	–	13.3 µM (active)
CN1CCc2c(sc3c2C(=O)NC(c2ccc(C(C)(C)C)cc2)N3)C1 (centres undefined)	26.9% (inactive)	–
COc1ccc2nc3cc(Cl)ccc3c(Nc3cc(C(C)C)c(O)cc3C)c2c1	–	0.266 µM (active)
CC1(CCCCN2CCOCC2)COc2ccc(C(=O)Nc3ccc4[nH]ccc4c3)cc2N1 (centres undefined)	2.89% (inactive)	–
Cn1c(=O)c2nc(SCC(=O)Nc3ccc(Cl)c(Cl)c3)n(C)c2n(C)c1=O	26.8% (inactive)	–
CC(C)c1nc2c(c(-c3ccc(O)cc3)n1)CCN(Cc1ccc(OC(F)(F)F)cc1)CC2	–	2.99 µM (active)
CC(=O)Nc1ccc(CN2CC(Oc3ccc(F)c(C)c3)C2)cc1	-23.8% [at 43.1 µM] (inactive)	–
CCCC(=O)NC(c1ccccc1)c1ccc2cccnc2c1O (centres undefined)	–	6.68 µM (active)
COc1ccc([C@@]2(C(C)C)ON(c3ccccc3C(F)(F)F)C2=O)cc1	–	4.22 µM (active)
Cc1noc(C)c1-c1cc2c(cc(C)n2C)c(NCCN(C)C)n1	-28.9% [at 43.1 µM] (inactive)	–
CCn1cc(C(=O)N2CCN(c3ccc(OC)cc3)CC2)c(=O)c2cc(S(=O)(=O)N3CCOCC3)ccc21	32.5% (inactive)	–
O=C(Cn1c(-c2ccccc2)noc1=O)NCc1ccccc1	8.85% (inactive)	–
O=C(c1ccc(C(F)(F)F)cc1)N1CCc2nc(C3CC3)nc(-c3ccc(Cl)cc3)c2CC1	–	13.3 µM (active)
COc1ccc(-c2nc3sc(CCNC(=O)c4ccc(C(C)(C)C)cc4)c(C)n3n2)cc1	–	2.11 µM (active)
COc1ccccc1CNS(=O)(=O)c1ccc2c(c1)CC(=O)N2C	-10.4% (inactive)	–
CC1CCCCN1c1ccc(N)cc1C(N)=O (centres undefined)	20.7% (inactive)	–
COc1ccccc1NC(=O)C(=O)NCCc1csc(-c2cccc(F)c2)n1	17.3% (inactive)	–
Cc1ccc(Sc2ccc(N3CCCC(C(=O)Nc4ccc(F)c(Cl)c4)C3)nn2)cc1 (centres undefined)	-3.9% (inactive)	–
O=C(c1cccs1)N1CCCCCC1CN1CCCC1 (centres undefined)	–	10.6 µM (active)
COc1cccc(Nc2ccc3c(n2)C(C)(C(=O)NC2CCC2)CN(C)C3)c1 (centres undefined)	–	15.3 µM (active)
COc1ccc(-c2cn(C)c(=O)n3cc(COc4ccc(Cl)cc4)nc23)cn1	36.1% [at 43.1 µM] (inactive)	–
CCCCN(CC)CCCNC(=O)c1ccc2c(c1)N(Cc1ccc(C)cc1)C(=O)c1ccccc1S2	–	1.88 µM (active)

SMILES	activity change, negative = inhibition	Potency
NC(=O)c1ccccc1OCC(=O)N1CC(CNC(=O)Nc2ccccc2)C2(C1)CN(c1ccccc1)C2 (centres undefined)	-14.4% (inactive)	–
CCc1cccc(-n2c(=O)c3cccnc3n2CC(=O)NCc2ccc(C)cc2)c1	–	1.68 µM (active)
Cc1nn(-c2ccccc2)c2c1C(c1cccnc1)N1C=C(S(=O)(=O)N3CCCCC3)C=CC1=N2 (centres undefined)	–	15 µM (active)
COCc1nc(-c2ccc(OC3CN(S(=O)(=O)c4ccccc4C)C3)cc2)no1	-1.15% (inactive)	–
COc1ccccc1C(=O)NC1CCCN(c2cc(-c3ccc(F)cc3)[nH]n2)C1 (centres undefined)	-3.49% (inactive)	–
O=C(Cc1ccccc1)N1CCCC2(CC(c3cccc(C(F)(F)F)c3)=NO2)C1 (centres undefined)	-13.8% (inactive)	–
CC(NC(=O)c1ccc(NC(=O)c2ccco2)cc1)c1ccccc1 (centres undefined)	117% (inactive)	–
COc1ncc(-c2cc(C(=O)NCc3c(C)cc(C)[nH]c3=O)c3c(c2)N(C(C)C)CCO3)cn1	–	9.44 µM (active)
COC[C@@H]1CN(c2cnccn2)C[C@H]1C(=O)Nc1ccc(OC)nc1	17.9% (inactive)	–
COc1ccc(C(=O)Nc2ccc(OCc3cc(=O)n4ccccc4n3)cc2)cc1	13.9% (inactive)	–
CCc1cc(C(=O)OC)c(NC(=O)CN2CCN(C(=O)c3ccco3)CC2)s1	–	5.96 µM (active)
Cc1ccsc1C(=O)NCc1nnc2ccc(-c3ccc(Cl)cc3)nn12	7.85% (inactive)	–
Cn1nc(C(F)(F)F)c(-c2ccc(F)cc2)c1NC(=O)Nc1ccc(F)cc1	–	1.88 µM (active)
OCc1cccc(-c2ccc3ncc(Nc4ccc(OCCN5CCCC5)cc4)n3n2)c1	–	3.44 µM (active)
Cc1ccc(C(=O)N2CCC3(CC2)N(c2ccccc2)C(=O)CS3(=O)=O)c(C)c1	18.7% (inactive)	–
COc1ccc(-c2ncc3c(n2)OCCN(Cc2ccccc2)C3=O)cc1	-13.6% [at 43.1 µM] (inactive)	–
CC(C)Sc1nc2sc3c(c2c(=O)n1Cc1ccccc1)CCCC3	-20% (inactive)	–
O=C(Nc1ccccc1)c1cc2c(-c3ccccc3)nn(-c3ccccc3)c2s1	–	3.35 µM (active)
CCOC(=O)c1sc(NC(=O)C(C)Sc2nc(-c3ccccc3)cc(C(F)(F)F)n2)c(C(=O)OC)c1C (centres undefined)	–	2.37 µM (active)
CCOc1cc(C(=O)N2CCc3c([nH]c4ccccc34)C2c2ccccc2)cc(OCC)c1OCC (centres undefined)	–	7.5 µM (active)
COc1cnc(-c2ccccn2)nc1Oc1ccc(C(C)(C)C)cc1	66.3% (inactive)	–
COc1ccccc1-c1ccc(CN2CCCC(c3nc4ccc(F)cc4c(=O)[nH]3)C2)cc1 (centres undefined)	–	8.41 µM (active)
Cc1cnc(CCNC(=O)Cn2c(=O)oc3ccccc32)n1C1CC1	-13.1% (inactive)	–
c1cc(Nc2ncnc3sc4c(c23)CCC4)ccn1	-8.48% (inactive)	–

SMILES	activity change, negative = inhibition	Potency
CC1CCCN(Cc2c(O)ccc3c(=O)c(-c4ccccc4Cl)c(C(F)(F)F)oc23)C1 (centres undefined)	–	0.842 µM (active)
Cc1nn2c(c1-c1ccccc1-c1ccccc1)N(CCC(C)C)CCC2	–	0.243 µM (active)
CC(=O)c1c(N2CCN(C)CC2)[nH]c(-c2ccccc2)nc1=S	–	5.96 µM (active)
O=C(c1cccs1)N1CCC(O)(c2ccccc2)[C@H](N2CCCC2)C1 (some centres undefined)	–	9.44 µM (active)
CCO[C@H]1OC(C(=O)N2CCN(Cc3ccccc3)CC2)=C[C@@H](C2CCCCC2)[C@@H]1CCCO	-29.6% (inactive)	–
C/C(=N\NC(=O)c1ccccc1OCc1ccc(F)cc1)c1ccccn1	–	4.73 µM (active)
Cc1cc(Nc2ccc(Cl)cc2)nc(NCc2ccccc2)n1	–	0.422 µM (active)
O=C(O)COc1ccc(-c2nccc3c2C(=O)N(Cc2ccccc2)CC(CNC(=O)c2ccc(F)cc2)O3)cc1 (centres undefined)	-17.6% (inactive)	–
CC(=O)Nc1cccc(-c2ccnc(-c3nnc(C)n3Cc3ccccc3)c2)c1	-23% [at 43.1 µM] (inactive)	–
COc1ccc(C(=O)N2CCOCC3(CN(Cc4ccccc4)C3)C2)c(OC)n1	-10.6% [at 43.1 µM] (inactive)	–
Cc1ccc(NC(=O)c2cnc(-c3ccccc3)nc2-c2ccncc2)c(Br)c1	–	9.44 µM (active)
COCCn1c(C)cnc1CC1CCN(C(=O)Nc2ccccc2F)C1 (centres undefined)	13.6% (inactive)	–
CCCCCCCNC(=O)C1(CC2CC(c3ccc(Cl)cc3)=NO2)CCN(C(=O)c2cc(OCC)c(OCC)c(OCC)c2)CC1 (centres undefined)	–	3.35 µM (active)
CCN1CCN(Cc2ccc(NC(=O)c3cc(NC(=O)c4cncc(-c5ccc(C#N)cc5)c4)cc(OC)c3)cc2C(F)(F)F)CC1	–	0.596 µM (active)
N=c1c2c(n(Cc3ccccc3)c3c1CCC3)CCC2	–	4.22 µM (active)
CCC(=O)N1CCCCCCNC(=O)[C@@H]2C[C@@H](C(=O)N3CCN(c4ccccn4)CC3)C[C@@H]21	10.7% (inactive)	–
COc1cc(NC(=O)Cn2c(=O)n(CC3CCCO3)c(=O)c3ccccc32)cc(OC)c1 (centres undefined)	13.1% (inactive)	–
CCC(C)c1ccc(O)c(NC(=O)c2cncc(Br)c2)c1 (centres undefined)	–	2.99 µM (active)
COc1ccc(C2C(C(=O)N3CCCCC3)CC(=O)N2c2ccc(OC)cc2)cc1 (centres undefined)	–	7.5 µM (active)
COc1ccc(CN[C@@H]2C=C[C@@H](c3c(C)nn(-c4ccc(OC)cc4)c3C)C2)cc1	–	4.85 µM (active)
CCCC(O)(c1ccc(Cl)cc1)C(CN1CCOCC1)c1ccc(Cl)cc1 (centres undefined)	–	4.73 µM (active)
CN(CC1(C)CCOCC1)C(=O)c1ccco1	4.08% (inactive)	–
